Laboratory results reported in the supplement of paper PMC10849652.
About 8,800 targets were measured; listed, in parts, are those with a hit and a random draw of the rest. About 0.5% of all pairs of compound and target were hits.

Experiments:
Experiment in all cases: log2 fold change, soluble protein after heating vs DMSO (PISA); higher = thermal stabilisation; K562 lysate, 10 uM; active = over 0.2 and 3.5 SD of the protein, either way, in both replicates (recomputed)
[1] = compound: Cc1cn(-c2cc(NC(=O)c3ccc(C)c(Nc4nccc(-c5cccnc5)n4)c3)cc(C(F)(F)F)c2)cn1 [nilotinib]
Method in brief: (§1)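 Pellets of K562 cells were dounce-homogenised in PBS pH 7.4 with 1 mM MgCl2, and the crude extract was held at 1 mg/mL protein for a 30 min treatment with 10 μM compound. Aliquots were heated for 3 min over 48°C-58°C and pooled before NP-40 was added to 0.5% at 4°C. The supernatant from 21,000xg for 90 min was quantified by TMTpro 16plex LC-MS/MS with channel sums equalised. Values are reported from duplicates as log-two fold change in thermal stability relative to solvent controls.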

[2] = compound: Cc1nc(Nc2n[nH]c3c2CN(C(=O)N[C@H](CN(C)C)c2ccccc2)C3(C)C)c2sccc2n1
Method in brief: as §1

[3] = compound: Cc1nc(Nc2ncc(C(=O)Nc3c(C)cccc3Cl)s2)cc(N2CCN(CCO)CC2)n1 [dasatinib]
Method in brief: as §1

[4] = compound: Cc1ncc(-c2ccnc(Nc3ccc(S(C)(=O)=O)cc3)n2)n1C(C)C
Method in brief: as §1

[5] = compound: Cn1cc(-c2ccc3c(c2)CCN3C(=O)Cc2cccc(C(F)(F)F)c2)c2c(N)ncnc21
Method in brief: as §1

[6] = compound: Cn1cc(CNCC2CCN(c3ncc(C(=O)NO)cn3)CC2)c2ccccc21 [quisinostat]
Method in brief: as §1

[7] = compound: Cn1cncc1[C@@](N)(c1ccc(Cl)cc1)c1ccc2c(c1)c(-c1cccc(Cl)c1)cc(=O)n2C [tipifarnib]
Method in brief: as §1

[8] = compound: NC(=O)Nc1cc(-c2cccc(F)c2)sc1C(=O)N[C@H]1CCCNC1
Method in brief: as §1

[9] = compound: NC(=O)c1cnc(N[C@@H]2CCCC[C@@H]2N)nc1Nc1cccc(-n2nccn2)c1
Method in brief: as §1

[10] = compound: NC1(c2ccc(-c3nc4ccn5c(=O)[nH]nc5c4cc3-c3ccccc3)cc2)CCC1
Method in brief: as §1

Measured: log2 fold change

PPT2 isoform 3 (UniProt Q9UMR5)
Sequence of UniProt Q9UMR5 (Q9UMR5 whole entry, looked up): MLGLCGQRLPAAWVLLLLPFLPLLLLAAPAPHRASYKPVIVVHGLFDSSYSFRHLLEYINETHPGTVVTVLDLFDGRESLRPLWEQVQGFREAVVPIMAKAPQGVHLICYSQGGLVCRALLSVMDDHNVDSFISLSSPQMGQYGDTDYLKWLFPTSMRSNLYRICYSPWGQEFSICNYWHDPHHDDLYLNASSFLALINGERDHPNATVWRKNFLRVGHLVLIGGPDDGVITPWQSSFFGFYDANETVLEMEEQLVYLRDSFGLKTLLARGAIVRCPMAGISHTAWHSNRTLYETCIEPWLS
inactive: [1] 0.01 | [2] -0.019 | [3] 0.006 | [4] -0.019 | [5] 0.025 | [6] -0.004 | [7] -0.025 | [8] 0.032 | [9] 0.002 | [10] 0.02

POLR3E (UniProt Q9NVU0)
inactive: [1] 0.017 | [2] -0.054 | [3] -0.035 | [4] -0.018 | [5] 0.018 | [6] -0.023 | [7] 0.04 | [8] 0.037 | [9] 0.009 | [10] -0.001

PDXK (UniProt O00764)
inactive: [1] 0.123 | [2] -0.031 | [3] 0.005 | [4] 0.055 | [5] -0.003 | [6] -0.03 | [7] 0.012 | [8] -0.008 | [9] -0.008 | [10] -0.023

PHOSPHO2 (UniProt Q8TCD6)
inactive: [1] 0.003 | [2] -0.013 | [3] 0.024 | [4] 0.038 | [5] -0.033 | [6] 0.03 | [7] 0.068 | [8] -0.036 | [9] -0.004 | [10] 0.013

POGK (UniProt Q9P215)
inactive: [1] -0.04 | [2] 0.005 | [3] -0.068 | [4] -0.001 | [5] -0.023 | [6] -0.086 | [7] 0.007 | [8] 0.108 | [9] 0.008 | [10] -0.006

PLA2G4B isoform 6 (UniProt P0C869)
Sequence of UniProt P0C869 (P0C869 whole entry, looked up): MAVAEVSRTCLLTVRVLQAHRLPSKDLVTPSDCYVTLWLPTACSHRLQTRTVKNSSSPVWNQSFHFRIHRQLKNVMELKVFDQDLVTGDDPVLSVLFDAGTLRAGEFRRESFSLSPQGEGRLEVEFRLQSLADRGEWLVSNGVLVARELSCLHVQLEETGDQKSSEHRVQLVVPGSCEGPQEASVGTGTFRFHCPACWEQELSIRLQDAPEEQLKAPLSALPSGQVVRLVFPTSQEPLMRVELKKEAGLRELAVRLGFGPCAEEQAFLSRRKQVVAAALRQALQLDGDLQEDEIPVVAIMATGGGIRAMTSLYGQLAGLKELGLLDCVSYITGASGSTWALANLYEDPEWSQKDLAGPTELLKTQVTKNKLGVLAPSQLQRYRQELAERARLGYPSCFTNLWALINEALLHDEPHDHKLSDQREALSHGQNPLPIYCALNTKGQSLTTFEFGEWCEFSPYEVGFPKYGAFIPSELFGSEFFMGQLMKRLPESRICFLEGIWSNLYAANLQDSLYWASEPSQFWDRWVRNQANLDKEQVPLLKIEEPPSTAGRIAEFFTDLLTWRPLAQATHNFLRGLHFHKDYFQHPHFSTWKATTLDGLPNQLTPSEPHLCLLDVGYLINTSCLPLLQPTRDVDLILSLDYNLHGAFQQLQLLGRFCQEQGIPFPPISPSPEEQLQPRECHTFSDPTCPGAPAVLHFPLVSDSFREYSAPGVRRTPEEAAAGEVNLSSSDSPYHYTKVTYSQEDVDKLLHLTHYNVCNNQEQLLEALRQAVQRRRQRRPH
active: [6] -0.671
inactive: [1] -0.177 | [2] 0.259 | [3] -0.1 | [4] -0.326 | [5] -0.047 | [7] 0.022 | [8] 0.158 | [9] 0.006 | [10] -0.073

PIK3CB (UniProt P42338)
active: [10] 0.44
inactive: [1] 0.015 | [2] 0.021 | [3] -0.072 | [4] 0.094 | [5] 0.055 | [6] -0.05 | [7] -0.032 | [8] 0.053 | [9] 0.015

PRKCSH (UniProt K7ELL7)
inactive: [1] -0.013 | [2] -0.163 | [3] 0.014 | [4] 0.125 | [5] -0.015 | [6] 0.04 | [7] 0.024 | [8] 0.024 | [9] -0.032 | [10] -0.031

PPP2R5C isoform 5 (UniProt Q13362)
inactive: [1] 0.016 | [2] 0.003 | [3] -0.053 | [4] 0.022 | [5] -0.005 | [6] 0.016 | [7] 0.074 | [8] 0.032 | [9] 0.059 | [10] -0.019

PGGT1B (UniProt P53609)
inactive: [1] 0.01 | [2] -0.005 | [3] 0.005 | [4] -0.03 | [5] 0.048 | [6] 0.066 | [7] 0.208 | [8] 0.018 | [9] -0.037 | [10] 0.047

PUF60 (UniProt Q9UHX1)
inactive: [1] -0.006 | [2] -0.002 | [3] -0.025 | [4] 0.011 | [5] -0.017 | [6] 0.073 | [7] 0.016 | [8] -0.017 | [9] -0.001 | [10] 0.021

PUS3 (UniProt Q9BZE2)
Sequence of UniProt Q9BZE2 (Q9BZE2 whole entry, looked up): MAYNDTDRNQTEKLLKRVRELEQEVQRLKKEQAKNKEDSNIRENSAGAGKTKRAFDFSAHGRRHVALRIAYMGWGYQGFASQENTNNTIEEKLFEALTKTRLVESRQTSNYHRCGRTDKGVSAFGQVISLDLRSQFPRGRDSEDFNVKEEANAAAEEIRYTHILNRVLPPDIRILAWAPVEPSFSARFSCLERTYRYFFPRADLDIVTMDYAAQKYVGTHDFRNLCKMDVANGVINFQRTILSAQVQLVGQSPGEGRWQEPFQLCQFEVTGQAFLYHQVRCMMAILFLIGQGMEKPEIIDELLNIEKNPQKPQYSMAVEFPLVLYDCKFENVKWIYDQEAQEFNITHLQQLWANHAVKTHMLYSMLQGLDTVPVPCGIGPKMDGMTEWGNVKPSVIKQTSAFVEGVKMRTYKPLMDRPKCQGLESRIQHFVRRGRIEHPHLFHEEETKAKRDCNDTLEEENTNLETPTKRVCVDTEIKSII
inactive: [1] -0.019 | [2] 0.045 | [3] -0.063 | [4] -0.042 | [5] 0.145 | [6] 0.078 | [7] -0.007 | [8] -0.003 | [9] 0.023 | [10] 0.075

PPP4R2 (UniProt Q9NY27)
Sequence of UniProt Q9NY27 (Q9NY27 whole entry, looked up): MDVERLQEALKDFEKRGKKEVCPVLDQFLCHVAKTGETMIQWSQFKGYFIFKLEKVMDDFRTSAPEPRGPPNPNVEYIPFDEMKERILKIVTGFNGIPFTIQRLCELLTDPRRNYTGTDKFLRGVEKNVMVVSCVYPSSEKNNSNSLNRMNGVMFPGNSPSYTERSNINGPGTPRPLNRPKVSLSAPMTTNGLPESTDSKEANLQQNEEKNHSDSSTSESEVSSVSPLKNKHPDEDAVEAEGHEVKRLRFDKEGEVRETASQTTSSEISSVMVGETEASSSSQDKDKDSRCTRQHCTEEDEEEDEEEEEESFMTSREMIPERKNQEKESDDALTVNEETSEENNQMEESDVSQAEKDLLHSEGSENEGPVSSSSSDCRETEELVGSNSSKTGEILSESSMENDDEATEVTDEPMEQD
inactive: [1] 0.012 | [2] 0.018 | [3] 0.029 | [4] 0.005 | [5] -0.028 | [6] -0.009 | [7] -0.042 | [8] -0.011 | [9] 0.009 | [10] -0.01

PPP1R11 (UniProt O60927)
inactive: [1] -0.03 | [2] 0.035 | [3] -0.051 | [4] 0.074 | [5] -0.055 | [6] -0.131 | [7] -0.001 | [8] 0.01 | [9] -0.067 | [10] 0.078

PIKFYVE (UniProt Q9Y2I7)
Sequence of UniProt Q9Y2I7 (Q9Y2I7 whole entry, looked up): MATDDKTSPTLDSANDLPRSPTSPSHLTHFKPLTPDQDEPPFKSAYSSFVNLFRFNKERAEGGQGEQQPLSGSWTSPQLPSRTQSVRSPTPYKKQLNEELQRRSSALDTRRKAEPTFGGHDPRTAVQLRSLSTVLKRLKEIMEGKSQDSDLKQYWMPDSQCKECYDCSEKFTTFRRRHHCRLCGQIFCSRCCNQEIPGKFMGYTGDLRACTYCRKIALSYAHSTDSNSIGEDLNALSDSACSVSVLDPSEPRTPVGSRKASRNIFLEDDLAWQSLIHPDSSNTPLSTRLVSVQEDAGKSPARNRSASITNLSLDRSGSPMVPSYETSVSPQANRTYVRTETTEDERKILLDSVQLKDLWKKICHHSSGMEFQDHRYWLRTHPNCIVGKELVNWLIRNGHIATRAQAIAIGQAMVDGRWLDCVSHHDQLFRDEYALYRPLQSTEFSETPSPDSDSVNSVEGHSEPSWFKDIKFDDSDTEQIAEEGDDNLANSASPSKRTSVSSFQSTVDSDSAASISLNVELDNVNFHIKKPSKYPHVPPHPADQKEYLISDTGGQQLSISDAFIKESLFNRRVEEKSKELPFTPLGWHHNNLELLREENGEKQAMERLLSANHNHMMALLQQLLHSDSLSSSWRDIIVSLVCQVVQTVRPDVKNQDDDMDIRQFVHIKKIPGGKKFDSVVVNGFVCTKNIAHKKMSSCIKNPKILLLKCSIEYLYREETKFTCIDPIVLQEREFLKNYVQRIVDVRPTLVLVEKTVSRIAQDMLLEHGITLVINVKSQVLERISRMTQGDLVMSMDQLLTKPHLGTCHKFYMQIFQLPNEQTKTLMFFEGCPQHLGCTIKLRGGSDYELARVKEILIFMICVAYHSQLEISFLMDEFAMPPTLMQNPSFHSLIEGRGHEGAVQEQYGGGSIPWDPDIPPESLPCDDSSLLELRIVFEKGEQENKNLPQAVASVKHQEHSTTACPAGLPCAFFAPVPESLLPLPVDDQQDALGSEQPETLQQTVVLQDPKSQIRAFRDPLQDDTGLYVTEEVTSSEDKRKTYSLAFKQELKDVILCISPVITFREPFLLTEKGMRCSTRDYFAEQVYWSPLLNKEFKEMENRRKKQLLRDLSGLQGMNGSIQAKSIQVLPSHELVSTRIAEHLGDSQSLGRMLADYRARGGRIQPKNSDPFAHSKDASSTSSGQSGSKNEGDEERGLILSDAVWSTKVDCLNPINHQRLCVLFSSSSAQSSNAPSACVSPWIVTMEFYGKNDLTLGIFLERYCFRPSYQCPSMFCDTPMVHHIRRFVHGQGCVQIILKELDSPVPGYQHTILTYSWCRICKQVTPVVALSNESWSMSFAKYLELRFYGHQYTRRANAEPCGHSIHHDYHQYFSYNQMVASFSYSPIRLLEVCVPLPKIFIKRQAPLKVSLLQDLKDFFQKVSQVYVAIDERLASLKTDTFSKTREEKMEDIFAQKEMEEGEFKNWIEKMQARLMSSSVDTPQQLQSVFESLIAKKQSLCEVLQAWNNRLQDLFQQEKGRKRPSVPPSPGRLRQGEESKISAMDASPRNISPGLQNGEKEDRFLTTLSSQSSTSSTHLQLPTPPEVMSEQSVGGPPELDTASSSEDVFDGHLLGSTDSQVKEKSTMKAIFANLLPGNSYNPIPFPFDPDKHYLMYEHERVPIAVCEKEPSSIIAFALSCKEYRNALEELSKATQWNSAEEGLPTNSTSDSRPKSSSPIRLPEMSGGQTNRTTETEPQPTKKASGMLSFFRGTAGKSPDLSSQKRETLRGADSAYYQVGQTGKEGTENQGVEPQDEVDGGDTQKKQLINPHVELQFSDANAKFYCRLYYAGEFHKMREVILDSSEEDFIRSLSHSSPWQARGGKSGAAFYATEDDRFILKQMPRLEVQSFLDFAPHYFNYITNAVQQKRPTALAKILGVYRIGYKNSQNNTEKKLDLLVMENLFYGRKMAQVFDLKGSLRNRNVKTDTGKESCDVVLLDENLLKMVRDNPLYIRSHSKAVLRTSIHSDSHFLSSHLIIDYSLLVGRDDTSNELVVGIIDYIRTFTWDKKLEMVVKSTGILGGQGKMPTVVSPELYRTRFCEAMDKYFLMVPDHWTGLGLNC
inactive: [1] 0.017 | [2] -0.017 | [3] -0.022 | [4] -0.015 | [5] 0.009 | [6] -0.014 | [7] -0.035 | [8] 0.007 | [9] 0.027 | [10] -0.005

PTPN23 (UniProt Q9H3S7)
inactive: [1] -0.003 | [2] -0.029 | [3] -0.034 | [4] -0.002 | [5] 0.01 | [6] 0.002 | [7] 0 | [8] 0.024 | [9] 0.025 | [10] 0.005

PES1 (UniProt O00541)
inactive: [1] -0.004 | [2] 0.006 | [3] 0.016 | [4] -0.034 | [5] 0.001 | [6] -0.067 | [7] 0.001 | [8] 0.026 | [9] 0.015 | [10] -0.047

PKN1 isoform 2 (UniProt Q16512)
inactive: [1] -0.014 | [2] -0.098 | [3] -0.14 | [4] -0.002 | [5] 0 | [6] 0.102 | [7] 0.009 | [8] -0.128 | [9] -0.054 | [10] -0.004

PIP5K1A (UniProt Q99755)
inactive: [1] -0.091 | [2] 0.011 | [3] -0.137 | [4] -0.082 | [5] 0.033 | [6] -0.165 | [7] 0.032 | [8] 0.034 | [9] -0.041 | [10] 0.01

PRKD2 isoform 3 (UniProt Q9BZL6)
inactive: [1] 0.079 | [2] -0.229 | [3] 0.028 | [4] -0.054 | [5] 0.04 | [6] -0.046 | [7] 0.069 | [8] -0.115 | [9] 0.06 | [10] -0.01

PPME1 isoform 4 (UniProt Q9Y570)
inactive: [1] 0.01 | [2] -0.053 | [3] -0.008 | [4] -0.025 | [5] -0.003 | [6] 0.018 | [7] 0.01 | [8] -0.03 | [9] -0.016 | [10] 0.041

PRRC2A (UniProt P48634)
inactive: [1] -0.044 | [2] 0.01 | [3] 0.004 | [4] 0.002 | [5] -0.003 | [6] 0.015 | [7] -0.036 | [8] 0.059 | [9] -0.011 | [10] 0.02

PEF1 (UniProt Q9UBV8)
Sequence of UniProt Q9UBV8 (Q9UBV8 whole entry, looked up): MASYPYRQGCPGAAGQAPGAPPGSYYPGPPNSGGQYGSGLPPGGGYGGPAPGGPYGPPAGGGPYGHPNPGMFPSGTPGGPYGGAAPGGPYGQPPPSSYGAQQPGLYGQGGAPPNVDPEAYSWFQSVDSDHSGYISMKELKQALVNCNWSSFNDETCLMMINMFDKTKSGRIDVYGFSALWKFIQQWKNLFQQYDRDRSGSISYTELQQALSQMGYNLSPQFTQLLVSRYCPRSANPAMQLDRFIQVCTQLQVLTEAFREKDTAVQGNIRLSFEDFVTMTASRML
inactive: [1] 0.026 | [2] 0.013 | [3] 0.012 | [4] -0.015 | [5] -0.004 | [6] 0.08 | [7] 0.028 | [8] -0.018 | [9] 0.005 | [10] 0.011

PUS1 (UniProt Q9Y606)
inactive: [1] 0.005 | [2] -0.042 | [3] -0.01 | [4] 0.01 | [5] 0.018 | [6] -0.058 | [7] 0.018 | [8] 0.043 | [9] 0.036 | [10] -0.023

PDF (UniProt Q9HBH1)
inactive: [1] 0.014 | [2] 0.002 | [3] -0.037 | [4] 0.02 | [5] 0.067 | [6] -0.064 | [7] -0.012 | [8] 0.022 | [9] -0.034 | [10] 0.056

PRPF38A (UniProt Q8NAV1)
Sequence of UniProt Q8NAV1 (Q8NAV1 whole entry, looked up): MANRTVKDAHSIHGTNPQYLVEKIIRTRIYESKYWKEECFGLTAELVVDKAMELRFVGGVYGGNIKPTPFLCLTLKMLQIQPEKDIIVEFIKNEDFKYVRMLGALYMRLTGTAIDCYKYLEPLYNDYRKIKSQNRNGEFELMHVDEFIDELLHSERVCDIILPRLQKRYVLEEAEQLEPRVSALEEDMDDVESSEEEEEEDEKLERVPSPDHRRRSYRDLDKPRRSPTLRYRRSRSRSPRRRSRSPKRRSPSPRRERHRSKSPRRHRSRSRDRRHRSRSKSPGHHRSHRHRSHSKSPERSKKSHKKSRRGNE
inactive: [1] 0.076 | [2] 0.018 | [3] -0.055 | [4] -0.088 | [5] -0.001 | [7] -0.016 | [8] 0.092 | [9] 0.003 | [10] 0.049
active: [6] -0.452

PDCD10 (UniProt Q9BUL8)
inactive: [1] 0.006 | [2] 0.121 | [3] 0.077 | [4] 0.03 | [5] 0.013 | [6] -0.053 | [7] -0.005 | [8] 0.114 | [9] -0.018 | [10] 0.004

POLD3 (UniProt Q15054)
inactive: [1] 0.03 | [2] -0.014 | [3] -0.002 | [4] 0.029 | [5] 0.007 | [6] -0.049 | [7] 0.002 | [8] 0.013 | [9] 0.018 | [10] -0.027

PRKAB2 (UniProt O43741)
Sequence of UniProt O43741 (O43741 whole entry, looked up): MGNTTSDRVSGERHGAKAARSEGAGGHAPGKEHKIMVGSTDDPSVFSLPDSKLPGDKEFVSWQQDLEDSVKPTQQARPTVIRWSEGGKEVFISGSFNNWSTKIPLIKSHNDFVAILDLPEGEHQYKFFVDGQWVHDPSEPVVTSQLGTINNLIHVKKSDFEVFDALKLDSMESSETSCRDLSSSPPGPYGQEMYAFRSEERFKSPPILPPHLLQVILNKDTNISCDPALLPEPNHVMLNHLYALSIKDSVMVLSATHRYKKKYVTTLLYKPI
inactive: [1] 0.033 | [2] 0.203 | [3] -0.049 | [4] 0.106 | [5] 0.042 | [6] -0.031 | [7] -0.031 | [8] 0.14 | [9] 0.036 | [10] 0.023
